Assay outcomes: PubChem BioAssay, National Center for Advancing Translational Sciences (NCATS)
This is a sample that favours compounds with a hit; in the whole collection about 2.4% have one here.
D2 PAM-1 – human D2 receptor positive allosteric modulation; P14416; DiscoveRx D2 beta-arrestin cells, luminescence, 90 min; 100% = 57 uM dopamine signal; potentiation, % (test concentration not listed); 0.23% of 360,000 active; in the data active means potentiation above about 50%
Target sequence (P14416 whole entry, looked up): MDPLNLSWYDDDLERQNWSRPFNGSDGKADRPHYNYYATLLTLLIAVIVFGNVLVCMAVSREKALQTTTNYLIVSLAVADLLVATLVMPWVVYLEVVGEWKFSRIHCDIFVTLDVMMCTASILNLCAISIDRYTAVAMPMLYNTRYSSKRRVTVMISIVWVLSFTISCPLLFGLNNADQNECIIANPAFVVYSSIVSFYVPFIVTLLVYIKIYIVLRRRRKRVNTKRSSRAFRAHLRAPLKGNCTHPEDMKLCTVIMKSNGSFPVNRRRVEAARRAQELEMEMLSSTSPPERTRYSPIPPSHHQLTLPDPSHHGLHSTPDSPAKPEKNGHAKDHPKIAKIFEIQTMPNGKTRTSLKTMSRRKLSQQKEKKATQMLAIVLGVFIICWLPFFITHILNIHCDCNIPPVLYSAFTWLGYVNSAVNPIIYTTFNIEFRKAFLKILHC
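D2 cells co-treated with compound plus 50 nM dopamine (EC20) for 90 min at 37 deg C to detect potentiation. Beta-arrestin recruitment was read as enzyme-fragment luminescence after 1 h at ambient temperature. Full response was set by 57 uM dopamine.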
D2 PAM-2 – positive allosteric modulators of human D2 dopamine receptor; P14416; HEK293 T-REx D2, calcium flux, EC20 dopamine potentiation; potentiation, % at 10 µM; 0.34% of 340,000 active; AID 485347;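 active means potentiation over 3 SD above the plate norm, cut at about 30% in these data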; further: 0% is about no effect
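Using a no-wash calcium dye in inducible, force-coupled HEK293 Trex cells expressing D2, we tracked fluorescence each second for 180 s after compound, then for 180 s after EC20 dopamine to detect augmented signalling.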
D2 ag-1 – agonists of human D2 dopamine receptor (beta-arrestin); P14416; DiscoveRx PathHunter D2 beta-arrestin, luminescence, 90 min; 100% = 57 uM dopamine signal; activation, % (no concentration beside the values); 0.084% of 360,000 active; in the data active means activation above about 40%
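DiscoveRx PathHunter D2 beta-arrestin cells (2,100/well) attached overnight, then compound-stimulated 90 min at 37 C in HBSS/10 mM HEPES/0.1% Tween-20 buffer; beta-galactosidase complementation read by luminescence after 1 h at ambient temperature. Dopamine 57 uM final (EC100) as control.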
D2 ag-2 – agonists of human D2 dopamine receptor | P14416 | HEK293 T-REx D2 cells, calcium flux agonist mode | activation, % at 2 µM | 0.53% of 340,000 active;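 active means activation over 3 SD above normal in the single-dose calcium agonist read, cut at about 30% in these data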; further: 0% is about no effect
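Tetracycline-induced HEK293 Trex cells with D2 receptor force-coupled to calcium signaling, plated overnight at 30 C and loaded with no-wash calcium dye. Calcium flux read kinetically for 180 s after compound addition; responses flag agonists.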
D2 antagonist – D2 dopamine receptor (human) antagonism. P14416. HEK293 TREx D2 cells, calcium flux, dopamine EC80. inhibition, % at 10 µM. 2% of 340,000 active. AID 485344; in the data active means inhibition above about 30%; inactive means below that, where a call was filed; further: 0% is about no effect
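Overnight-induced (tetracycline, 30 C) HEK293 T-REx cells carrying force-coupled D2 receive a no-wash calcium dye, then compound, then EC80 dopamine at 180 s; signals are read kinetically throughout.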
* marks the source's active call; other numbers are inactive results; . = not tested or not shown.

SMILES	D2 PAM-1	D2 PAM-2	D2 ag-1	D2 ag-2	D2 antagonist
CC(C)(C)NCC(O)(c1ccc(Cl)cc1)c1ccc(Cl)cc1	-4	-8	-1	0	-2
CCOC(=O)C1=C(CN2CCN(c3ccccc3)CC2)NC(=O)NC1c1ccc(C)cc1 (configuration not stated)	.	3	.	0	.
Nc1nc(CSc2nnnn2-c2ccccc2)nc(N2CCCc3ccccc32)n1	-11	-6	-3	8	0
Cc1ccc(NC(=O)c2cc(S(=O)(=O)N(C)C3CCCCC3)ccc2F)cc1C	.	9	.	0	.
CCOC(=O)c1[nH]c(=O)[nH]c1CSc1nc(C)cc(C)n1	-25	13	-9	-1	32*
Cn1nc(C(=O)NNC(=O)COc2ccccc2)c2ccccc2c1=O	-16	-13	-1	0	8
CC(C)(C)NC(=O)NC(=O)COC(=O)CCCc1c[nH]c2ccccc12	0	17	-1	0	70*
CCc1ccccc1OCC(=O)Nc1ccc(S(=O)(=O)Nc2nc(C)cc(C)n2)cc1	.	.	.	-1	.
Cc1ccc(NC(=O)c2ccc3c(c2)OCCO3)cc1S(=O)(=O)Nc1cccc(Cl)c1	7	-4	2	1	31*
O=C(O)c1cccc(-n2c(-c3cnccn3)n[nH]c2=S)c1	-7	-15	1	2	30*
c1ccc(-c2ccccc2OCCCCN2CCCCC2)cc1	-11	-21	-3	0	75*
Cc1cccc(NC(=S)NC2CC3CCCC(C2)N3Cc2cccs2)c1 (configuration not stated)	-30	-22	1	1	77*
Nc1nonc1-c1nc2ccccc2n1CC(=O)Nc1ccc(F)cc1	.	9	.	5	.
O=C(COC(=O)C1=NN(c2ccccc2)C(=O)CC1)NCc1ccccc1Cl	13	-5	-3	-1	32*
COc1ccccc1C(=O)NCC(=O)N1CC=C(c2ccccc2)CC1	-13	-6	2	-1	30*
Cc1ccc(CCNC(=O)c2cc3n(n2)CCCN(Cc2ccc(C)cc2)C3=O)cc1	.	4	.	1	.
Cc1ccccc1CC(=O)N1CCN(C(=O)c2ccco2)CC1	-10	6	-2	0	6
CCN(CC)CCn1c(NCc2ccc(OC)cc2)nc2ccccc21	-30	-38	-3	0	75*
Cc1ccc(NC(=O)CSc2nnc3[nH]c(=O)cc(-c4ccccc4)n23)cc1Cl	.	-6	.	0	.
COc1ccc(-c2cc(CNc3nc(NC(C)C)nc4cc(-c5ccccc5)sc34)on2)cc1	-6	.	4	.	.
CC(=O)Nc1ccc(S(=O)(=O)NCC2CCC(C(=O)NCCCN(C)Cc3ccccc3)CC2)cc1 (configuration not stated)	-15	-4	-3	0	4
COc1ccc(NC(=S)N2CCN(c3ccccn3)CC2)cc1	-2	-13	-2	14	-11
COc1ccc(Nc2ncnc3c2nc2n3CCCCC2)cc1	.	5	.	-1	.
CCCCCCn1c(=O)[nH]c2nc3cc(N)ccc3nc2c1=O	60*	3	6	85*	32*
O=C1c2cccnc2C(Nc2ccc(S(=O)(=O)N3CCCCC3)cc2)N1Cc1ccccc1 (configuration not stated)	3	33*	0	0	-22
SMILES	D2 PAM-1	D2 PAM-2	D2 ag-1	D2 ag-2	D2 antagonist
CC(=O)c1ccc(Nc2ccc3cc(S(=O)(=O)N4CCCC4)ccc3n2)cc1	.	4	.	1	.
Cc1cc(NC(=O)CSc2nnc(-c3ccccc3)o2)no1	-3	.	1	.	.
CCOC(=O)c1cccc(NC(=O)c2cc3c(Cl)nc4ccc(C)cc4c3s2)c1	.	14	.	-1	.
N#Cc1cc2ccccc2nc1SCc1cccnc1	-9	-7	4	0	30*
OC(CNCc1ccccc1)COCc1ccc(Cl)cc1 (configuration not stated)	-7	13	-2	1	-12
NC(=O)CC(NC(=O)c1ccccc1)c1ccc(NCC2CC2)c([N+](=O)[O-])c1 (configuration not stated)	-9	-1	-6	0	7
Cc1ccccc1C(=O)Nc1cccc(C(=O)Nc2ccccc2C(=O)O)c1	18	33*	3	0	2
CCC1CCC(N2CCN(c3ccccc3F)CC2)CC1 (configuration not stated)	1	-24	5	18	37*
